Source: PubChem BioAssay (NCATS)
The source made the active and inactive calls. How the calls were made is not given here.

Each molecule was assayed on HIV-1 nucleocapsid protein NCp7 (binding to TG oligonucleotide) (assay: HIV Nucleocapsid (AID 346;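 further: potency is for inhibitors that block NC binding and lower polarization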)). Conditions: HIV-1 NC / fluorescein-TGTGTGTG probe, fluorescence polarization.
Outline: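 Fluorescence polarization readout: labelled TG4xF oligo (10 nM) with 100 nM nucleocapsid protein, high-salt (250mM NaCl) Hepes pH 7.5 buffer containing zinc and fresh reducing agents. Compounds added by pin tool; incubation 1 hr, room temperature.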
Potency means the concentration at half of the fitted maximal effect.

SMILES	Potency
COc1cccc(Cn2c(=O)c(-c3cc(F)cc(F)c3)nc3cncnc32)c1	> 20 µM (inactive)
CS(=O)(=O)Nc1cccc(-c2nc(N3CCNCC3)c3ccccc3n2)c1	> 20 µM (inactive)
Cn1cc(-c2nc3cncnc3n(-c3ccccc3)c2=O)c2ccccc21	4.43 µM (active)
Cc1noc(C)c1C(=O)N1CCC2(CC1)CN(Cc1cc(C(F)(F)F)cc(C(F)(F)F)c1)C2	> 20 µM (inactive)
Cc1cnc(CNc2ncnc3ccc(-c4ccoc4)cc23)cn1	> 20 µM (inactive)
O=C(c1cccc(F)c1)N1CCC[C@@]2(CCN(c3ccccn3)C2)C1	> 20 µM (inactive)
Cc1cccc(CNc2ccnc(-c3ccccc3C(F)(F)F)n2)c1	> 20 µM (inactive)
O=c1c(CCc2ccccc2)nc2cnc(N3CCOCC3)nc2n1-c1ccccc1	> 20 µM (inactive)
CS(=O)(=O)Nc1cccc(-c2cncnc2-n2ccnc2)c1	> 20 µM (inactive)
Cc1cccc(CNc2nc(-c3ccc4c(c3)OCO4)nc3ccccc23)c1	> 20 µM (inactive)
CS(=O)(=O)N1CCC2(CC1)CN(Cc1ccccc1)C2	> 20 µM (inactive)
N#Cc1ccc(CN2CC3(CCN(C(=O)c4ccncc4)CC3)C2)cc1	> 20 µM (inactive)
Cc1nc2cnc(N3CCN(C)CC3)nc2n(-c2ccccc2)c1=O	> 20 µM (inactive)
O=C(c1cccc(F)c1)N1CCC[C@@]2(CCN(Cc3ccccc3)C2)C1	> 20 µM (inactive)
N#CCCn1c(=O)c(-c2cccs2)nc2cnc(Oc3ccccc3)nc21	> 20 µM (inactive)
COc1cccc(Cn2c(=O)c(-c3cccc(C#N)c3)nc3cnc(N4CCOCC4)nc32)c1	> 20 µM (inactive)
COc1ccc(NC(=O)N2CCC3(CC2)CCN(C(=O)c2cccn2C)CC3)cc1	> 20 µM (inactive)
O=S(=O)(c1ccccc1)N1CCC2(CCN(c3cccc(-c4ccccc4)c3)CC2)CC1	> 20 µM (inactive)
O=C(c1ccncc1)N1CCC[C@@]2(CCN(c3cccc(-c4ccccc4)c3)C2)C1	> 20 µM (inactive)
COc1ccc(-c2nc3cnc(N4CCN(C)CC4)nc3n(CCC#N)c2=O)cc1	> 20 µM (inactive)
COCC(=O)N1CCC[C@@]2(CCN(C(=O)Nc3ccc(OC)cc3)C2)C1	> 20 µM (inactive)
Cn1cc(-c2nc3cnc(N4CCNCC4)nc3n(Cc3ccc(F)cc3)c2=O)c2ccccc21	20.8 µM (inactive)
CC(C)CN1CC2(CCN(C(=O)c3ccco3)CC2)C1	> 20 µM (inactive)
COc1ccc(-n2c(=O)cnc3cnc(Oc4ccccc4)nc32)cc1	> 20 µM (inactive)
N#CCCn1c(=O)c(-c2ccccc2)nc2cnc(Nc3ccccc3)nc21	> 20 µM (inactive)
